# Assay results as given in PubChem BioAssay (NCATS).
# Records with an inconclusive call do not appear. A call without a number means that no potency is given here. Activity calls are given as the source filed them. Unless noted, calls follow the shape of the dose curve; as a rule, active = well fitted curve in the direction sought with a large enough effect; inconclusive = small, poorly fitted or top-dose-only effect, or another doubt; inactive = no such curve, though single readings can be large; an effect the other way counts as inactive or inconclusive.
# Key:
# [1] = qHTS Assay for Lipid Storage Modulators (AID 1519; calls by dose curve); details: Drosophila S3 cells, BODIPY lipid droplet/cell ratio, laser cytometry, cells loaded with oleic acid
# In short: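 Cells seeded at 5,000 per well were treated with compounds over a concentration series and loaded with oleic acid (400 uM, as added). Lipid droplet fluorescence (488 nm excitation, 500-530 nm channel) was read by laser-scanning cytometry and normalized to 20 uM Triacsin C.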
# [2] = molecular target: ATP-dependent 6-phosphofructokinase (Trypanosoma brucei brucei) (UniProt O15648); assay: qHTS Assay to Find Inhibitors of T. brucei phosphofructokinase: hit validation (AID 492961);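 also: luminescence reports ADP formed as PFK phosphorylates fructose-6-phosphate with ATP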; details: T. brucei PFK, ADP-Glo luminescence; series mostly up to 24.3 µM
# In short: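 Reaction: 0.1 M triethanolamine pH 8.0, 5 mM MgCl2, F6P 0.5 mM, ATP 0.1 mM, PFK 1.25 nM, 45 min RT. Read-out: ADP-Glo luminescence. Analysis: concentration-response fits, classed by r2 and efficacy.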
# [3] = molecular target: Luciferin 4-monooxygenase (Photinus pyralis) (UniProt P08659); assay: Biochemical firefly luciferase enzyme assay for NPC (AID 624030);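 also: purified P. pyralis luciferase at 10 nM with luciferin and ATP substrate; nearly all actives have a fitted effect of over 70% in size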; details: purified P. pyralis luciferase, luminescence, 5 min; series mostly up to 24.9 µM
# In short: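 Counter-screen for direct inhibition of the luciferase enzyme by approved-drug library compounds, run at 10 nM enzyme in 50 mM Tris acetate (final). Luminescence was read within 5 min of enzyme-buffer addition and normalized to PTC124 versus DMSO (0%).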
# [4] = qHTS profiling for inhibitors of Plasmodium falciparum proliferation (AID 504749); also: potency is read from the fitted curve at half-maximal effect; as to all read-outs here: nearly all actives have a fitted effect of over 60% in size; details: P. falciparum in erythrocytes, SYBR Green DNA, 72 h; for activity, negative = inhibition: at 12.8 µM (top of the series)
# In short: (§1)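 P. falciparum-infected erythrocytes (0.3% parasitemia, 2.5% hematocrit final) were exposed to compounds for 72 h at 37 C in 5% CO2, then lysed with SYBR Green buffer overnight at room temperature; parasite DNA fluorescence was normalized to artemisinin and DMSO controls.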
# 3D7 = assay: as above; details: P. falciparum in erythrocytes, SYBR Green DNA, 72 h; series mostly up to 12.8 µM
# In short: as §1
# AS120 = assay: as above; details: P. falciparum in erythrocytes, SYBR Green DNA, 72 h; series mostly up to 12.8 µM
# In short: as §1
# C2A = assay: as above; details: P. falciparum in erythrocytes, SYBR Green DNA, 72 h; series mostly up to 12.8 µM
# In short: as §1
# CP191 = assay: as above; details: P. falciparum in erythrocytes, SYBR Green DNA, 72 h; series mostly up to 12.8 µM
# In short: as §1
# CP192 = assay: as above; details: P. falciparum in erythrocytes, SYBR Green DNA, 72 h; series mostly up to 12.8 µM
# In short: as §1
# CP217 = assay: as above; details: P. falciparum in erythrocytes, SYBR Green DNA, 72 h; series mostly up to 12.8 µM
# In short: as §1
# CP238 = assay: as above; details: P. falciparum in erythrocytes, SYBR Green DNA, 72 h; series mostly up to 12.8 µM
# In short: as §1
# CP247 = assay: as above; details: P. falciparum in erythrocytes, SYBR Green DNA, 72 h; series mostly up to 12.8 µM
# In short: as §1
# CP250 = assay: as above; details: P. falciparum in erythrocytes, SYBR Green DNA, 72 h; series mostly up to 12.8 µM
# In short: as §1
# CP262 = assay: as above; details: P. falciparum in erythrocytes, SYBR Green DNA, 72 h; series mostly up to 12.8 µM
# In short: as §1
# ECU = assay: as above; details: P. falciparum in erythrocytes, SYBR Green DNA, 72 h; series mostly up to 12.8 µM
# In short: as §1
# HB3 = assay: as above; details: P. falciparum in erythrocytes, SYBR Green DNA, 72 h; series mostly up to 12.8 µM
# In short: as §1
# SC27B = assay: as above; details: P. falciparum in erythrocytes, SYBR Green DNA, 72 h; series mostly up to 12.8 µM
# In short: as §1
# [5] = molecular target: Ubiquitin carboxyl-terminal hydrolase 1 (Homo sapiens) (UniProt O94782); assay: Inhibitors of USP1/UAF1: Pilot qHTS (AID 504865); details: purified USP1/UAF1, Ub-rhodamine cleavage fluorescence; series mostly up to 114 µM;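 also: rhodamine fluorescence freed from ubiquitin-rhodamine substrate followed over time; top concentration of the series differs between compounds; nearly all actives have a fitted effect of over 35% in size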
# In short: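 Enzyme-free wells gave the negative control, while test wells held 1nM USP1/UAF1 preincubated with compound for 15 min at room temperature. Ub-Rho at 150nM final started the reaction, and fluorescence at 480/540 nm was recorded kinetically.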
# CP185 = assay: qHTS profiling for inhibitors of Plasmodium falciparum proliferation (AID 504749); also: nearly all actives have a fitted effect of over 60% in size; also: potency is read from the fitted curve at half-maximal effect; details: P. falciparum in erythrocytes, SYBR Green DNA, 72 h; series mostly up to 12.8 µM
# In short: as §1
# FAB9 = assay: as above; details: P. falciparum in erythrocytes, SYBR Green DNA, 72 h; series mostly up to 12.8 µM
# In short: as §1
# [6] = measured here: cell count channel max response
# [7] = measured here: lipid channel max response
# Sequence of Ubiquitin carboxyl-terminal hydrolase 1 (Homo sapiens) (O94782 whole entry, looked up): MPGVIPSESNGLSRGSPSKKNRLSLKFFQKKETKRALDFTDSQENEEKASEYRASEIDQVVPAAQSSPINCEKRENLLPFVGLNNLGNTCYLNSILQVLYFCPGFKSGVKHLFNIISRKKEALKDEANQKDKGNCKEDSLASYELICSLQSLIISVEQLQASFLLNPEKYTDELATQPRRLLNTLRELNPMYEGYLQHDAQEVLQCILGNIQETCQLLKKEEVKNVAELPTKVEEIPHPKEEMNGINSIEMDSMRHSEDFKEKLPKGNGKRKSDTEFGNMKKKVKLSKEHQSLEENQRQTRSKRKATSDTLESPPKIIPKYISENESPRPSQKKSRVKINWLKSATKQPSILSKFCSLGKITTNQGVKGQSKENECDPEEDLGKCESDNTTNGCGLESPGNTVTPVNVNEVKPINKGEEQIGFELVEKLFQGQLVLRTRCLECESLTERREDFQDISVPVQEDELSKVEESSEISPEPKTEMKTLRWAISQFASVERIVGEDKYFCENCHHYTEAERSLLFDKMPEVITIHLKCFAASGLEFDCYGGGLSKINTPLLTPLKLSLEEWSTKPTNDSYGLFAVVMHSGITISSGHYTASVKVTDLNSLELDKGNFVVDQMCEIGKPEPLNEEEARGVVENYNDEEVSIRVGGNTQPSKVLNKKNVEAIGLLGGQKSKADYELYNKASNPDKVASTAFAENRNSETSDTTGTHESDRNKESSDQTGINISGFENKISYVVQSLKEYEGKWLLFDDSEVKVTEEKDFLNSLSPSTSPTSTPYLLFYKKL
# Sequence of Luciferin 4-monooxygenase (Photinus pyralis) (P08659 whole entry, looked up): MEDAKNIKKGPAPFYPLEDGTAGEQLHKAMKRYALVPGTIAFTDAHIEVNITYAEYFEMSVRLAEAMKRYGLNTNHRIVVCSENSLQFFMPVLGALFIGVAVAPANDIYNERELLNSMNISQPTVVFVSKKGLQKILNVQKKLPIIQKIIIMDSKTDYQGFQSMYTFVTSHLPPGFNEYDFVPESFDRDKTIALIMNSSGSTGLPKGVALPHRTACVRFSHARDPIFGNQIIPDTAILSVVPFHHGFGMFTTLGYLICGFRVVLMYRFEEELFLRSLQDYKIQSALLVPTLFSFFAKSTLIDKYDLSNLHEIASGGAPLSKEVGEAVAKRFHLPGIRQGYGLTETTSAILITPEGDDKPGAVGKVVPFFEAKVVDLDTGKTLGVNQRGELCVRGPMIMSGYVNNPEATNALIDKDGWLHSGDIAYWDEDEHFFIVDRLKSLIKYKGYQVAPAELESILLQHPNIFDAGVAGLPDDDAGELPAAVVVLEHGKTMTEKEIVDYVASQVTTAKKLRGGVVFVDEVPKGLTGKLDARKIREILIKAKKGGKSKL
# Sequence of ATP-dependent 6-phosphofructokinase (Trypanosoma brucei brucei) (O15648 whole entry, looked up): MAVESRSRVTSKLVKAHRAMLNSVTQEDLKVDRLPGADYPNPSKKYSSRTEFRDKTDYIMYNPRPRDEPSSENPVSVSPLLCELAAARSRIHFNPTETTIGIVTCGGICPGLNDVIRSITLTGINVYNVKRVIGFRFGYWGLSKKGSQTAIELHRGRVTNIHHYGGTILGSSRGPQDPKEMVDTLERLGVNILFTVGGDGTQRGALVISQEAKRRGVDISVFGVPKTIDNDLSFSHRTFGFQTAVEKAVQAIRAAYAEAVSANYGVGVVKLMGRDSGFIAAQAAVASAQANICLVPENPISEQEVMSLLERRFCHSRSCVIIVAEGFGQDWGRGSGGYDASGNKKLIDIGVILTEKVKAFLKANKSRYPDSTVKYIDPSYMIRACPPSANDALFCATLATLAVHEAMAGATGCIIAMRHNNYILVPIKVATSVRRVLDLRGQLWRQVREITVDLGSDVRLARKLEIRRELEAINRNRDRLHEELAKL
smiles,measurement,setting,value
C=Cc1c(C)c2cc3nc(cc4[nH]c(cc5nc(cc1[nH]2)C(C)=C5CCC(=O)O)c(CCC(=O)OC)c4C)[C@@]1(C)C3=CC=C(C(=O)OC)[C@H]1C(=O)OC (tested in a mixture with another compound),"activity change, negative = inhibition",[1]; at 25.7 µM (top of the series),1.23% (inactive)
same,max response,[1]; [6],3.74%
same,max response,[1]; [7],2.29%
same,outcome,[2],inactive
same,Potency,[3],inactive
same,Potency,[4]; parasite line A,10 µM (active)
same,Potency,[4]; parasite line B,5.62 µM (active)
same,Potency,3D7,3.55 µM (active)
same,Potency,AS120,5.62 µM (active)
same,Potency,C2A,14.1 µM (active)
same,Potency,CP191,11.2 µM (active)
same,Potency,CP192,inactive
same,Potency,CP217,10 µM (active)
same,Potency,CP238,11.2 µM (active)
same,Potency,CP247,10 µM (active)
same,Potency,CP250,10 µM (active)
same,Potency,CP262,inactive
same,Potency,ECU,3.98 µM (active)
same,Potency,HB3,4.47 µM (active)
same,Potency,SC27B,5.62 µM (active)
Cc1onc(-c2c(F)cccc2Cl)c1C(=O)N[C@H]1C(=O)N2[C@H]1SC(C)(C)[C@H]2C(=O)O,"activity change, negative = inhibition",[1]; at 25.7 µM (top of the series),-2.99% (inactive)
same,max response,[1]; [6],-8.13%
same,max response,[1]; [7],-7.5%
same,Potency,[5],inactive
O=c1cc(-c2cccc(O)c2)oc2cc(O)ccc12,"activity change, negative = inhibition",[1]; at 57.5 µM (top of the series),8.05% (inactive)
same,max response,[1]; [6],22.9%
same,max response,[1]; [7],28%
C=C(C)[C@H]1CC[C@]2(C(=O)O)CC[C@]3(C)[C@@H](CC[C@H]4[C@@]5(C)CC[C@@H](O)C(C)(C)[C@@H]5CC[C@@]43C)[C@H]12,"activity change, negative = inhibition",[1]; at 25.7 µM (top of the series),-9.82% (inactive)
same,max response,[1]; [6],-3%
same,max response,[1]; [7],-17.2%
same,Potency,[5],inactive
O[C@@](CCN1CCCCC1)(c1ccccc1)[C@@H]1C[C@H]2C=C[C@@H]1C2,"activity change, negative = inhibition",[1]; at 25.7 µM (top of the series),1.83% (inactive)
same,max response,[1]; [6],-4.18%
same,max response,[1]; [7],-2.67%
same,Potency,[5],inactive
CO[C@H]1[C@@H](OC(N)=O)[C@H](O)[C@@H](Oc2ccc3c(O)c(NC(=O)c4ccc(O)c(CC=C(C)C)c4)c(=O)oc3c2C)OC1(C)C,"activity change, negative = inhibition",[1]; at 25.7 µM (top of the series),-1.82% (inactive)
same,max response,[1]; [6],-8.07%
same,max response,[1]; [7],-8.17%
same,outcome,[2],inactive
same,Potency,[5],inactive
same,Potency,[3],inactive
same,"activity, negative = inhibition",[4]; parasite line A,4.79% (inactive)
same,"activity, negative = inhibition",[4]; parasite line B,-4.42% (inactive)
same,Potency,3D7,inactive
same,Potency,AS120,inactive
same,Potency,C2A,inactive
same,Potency,CP185,inactive
same,Potency,CP191,inactive
same,Potency,CP192,inactive
same,Potency,CP217,inactive
same,Potency,CP238,inactive
same,Potency,CP247,inactive
same,Potency,CP250,inactive
same,Potency,CP262,inactive
same,Potency,ECU,inactive
same,Potency,FAB9,inactive
same,Potency,HB3,inactive
same,Potency,SC27B,inactive
CC=C(/C(=C/C)c1ccc(O)cc1)c1ccc(O)cc1,"activity change, negative = inhibition",[1]; at 25.7 µM (top of the series),-3.26% (inactive)
same,max response,[1]; [6],-14.6%
same,max response,[1]; [7],-18.3%
same,outcome,[2],inactive
same,Potency,[3],inactive
same,"activity, negative = inhibition",[4]; parasite line A,-1.05% (inactive)
same,"activity, negative = inhibition",[4]; parasite line B,-9.06% (inactive)
same,Potency,3D7,inactive
same,Potency,AS120,inactive
same,Potency,C2A,inactive
same,Potency,CP185,inactive
same,Potency,CP191,inactive
same,Potency,CP192,inactive
same,Potency,CP217,inactive
same,Potency,CP238,inactive
same,Potency,CP247,inactive
same,Potency,CP250,inactive
same,Potency,CP262,inactive
same,Potency,ECU,inactive
same,Potency,FAB9,inactive
same,Potency,HB3,inactive
same,Potency,SC27B,inactive
C=C(C)[C@H]1CC[C@]2(CO)CC[C@]3(C)[C@@H](CC[C@H]4[C@@]5(C)CC[C@@H](O)C(C)(C)[C@@H]5CC[C@@]43C)[C@H]12,"activity change, negative = inhibition",[1]; at 25.7 µM (top of the series),-10.7% (inactive)
same,max response,[1]; [6],-12.9%
same,max response,[1]; [7],-22.1%
same,Potency,[5],inactive
CC[C@@H]1OC(=O)[C@H](C)[C@H](O[C@@H]2C[C@](C)(OC)[C@H](O)[C@H](C)O2)[C@H](C)[C@H](O[C@@H]2O[C@@H](C)C[C@@H](N(C)C)[C@@H]2O)[C@](C)(O)C[C@H](C)C(=NOCOCCOC)[C@H](C)[C@H](O)[C@]1(C)O,"activity change, negative = inhibition",[1]; at 25.7 µM (top of the series),0.83% (inactive)
same,max response,[1]; [6],-2.35%
same,max response,[1]; [7],-1.19%
same,outcome,[2],inactive
same,Potency,[3],inactive
same,"activity, negative = inhibition",[4]; parasite line B,-20.4% (inactive)
same,Potency,3D7,inactive
same,Potency,AS120,inactive
same,Potency,C2A,inactive
same,Potency,CP185,inactive
same,Potency,CP192,inactive
same,Potency,CP217,inactive
same,Potency,CP238,inactive
same,Potency,CP247,inactive
same,Potency,CP250,inactive
same,Potency,CP262,inactive
same,Potency,ECU,inactive
same,Potency,FAB9,inactive
same,Potency,HB3,inactive
same,Potency,SC27B,inactive
COc1cc2c(cc1OC)-c1cc3ccc(OC)c(OC)c3c[n+]1CC2,"activity change, negative = inhibition",[1]; at 25.7 µM (top of the series),1.8% (inactive)
same,max response,[1]; [6],-8.72%
same,max response,[1]; [7],-7.96%
same,Potency,[5],inactive
COc1cccc(-c2nc(NCCc3c[nH]c4ccc(OC)cc34)c3ccccc3n2)c1,"activity change, negative = inhibition",[1]; at 57.5 µM (top of the series),5.14% (inactive)
same,max response,[1]; [6],-17.7%
same,max response,[1]; [7],-5.2%
C[C@@H](Cc1cccc(C(F)(F)F)c1)NCCOC(=O)c1ccccc1,"activity change, negative = inhibition",[1]; at 25.7 µM (top of the series),-1.81% (inactive)
same,max response,[1]; [6],-19.2%
same,max response,[1]; [7],-18.4%
same,Potency,[5],inactive
CN1CCC[C@@H](CC2c3ccccc3Sc3ccccc32)C1,"activity change, negative = inhibition",[1]; at 25.7 µM (top of the series),-5.3% (inactive)
same,max response,[1]; [6],-0.662%
same,max response,[1]; [7],-6.24%
same,outcome,[2],inactive
same,Potency,[5],inactive
same,Potency,[3],inactive
same,"activity, negative = inhibition",[4]; parasite line A,-16.3% (inactive)
same,Potency,C2A,inactive
same,Potency,CP185,inactive
same,Potency,CP191,inactive
same,Potency,CP192,inactive
same,Potency,CP217,inactive
same,Potency,CP238,inactive
same,Potency,CP247,inactive
same,Potency,CP250,inactive
same,Potency,CP262,inactive
same,Potency,ECU,inactive
same,Potency,FAB9,inactive
same,Potency,HB3,inactive
same,Potency,SC27B,inactive
Nc1c2ccccc2nc2c(O)cccc12,"activity change, negative = inhibition",[1]; at 25.7 µM (top of the series),-0.346% (inactive)
same,max response,[1]; [6],-4.58%
same,max response,[1]; [7],-4.09%
same,Potency,[5],inactive
NC[C@@H]1O[C@H](O[C@@H]2[C@H](O[C@@H]3O[C@H](CO)[C@@H](COC[C@H]4O[C@@H](CN)[C@@H](O)[C@@H](O)[C@@H]4N)[C@@H]3O)[C@@H](O)[C@@H](N)C[C@H]2N)[C@@H](N)[C@H](O)[C@@H]1O,"activity change, negative = inhibition",[1]; at 25.7 µM (top of the series),-1.17% (inactive)
same,max response,[1]; [6],1.11%
same,max response,[1]; [7],2.23%
same,Potency,[5],inactive
